From PubChem BioAssay (NCI) come the findings set out here.

This assay in a line: NCI Yeast Anticancer Drug Screen. Data for the sgs1 strain (AID 173).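 Also: 0% = growth of vehicle-only control cultures.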 The note with it: S. cerevisiae sgs1 mutant, stronger effect = higher value. The protocol:
Growth inhibition of yeast strains with defined genetic alterations is measured as a screen for potential anti-cancer activity. Selected strains with alterations in DNA damage repair or cell cycle control were exposed to compounds and growth inhibition was measured relative to vehicle treated controls. The strain used in this assay is sgs1

This is part of a sample that, as a whole, favours compounds with a hit. Of some 79,000 tested, about 15% had one in any assay. Unmarked numbers belong to inactive results. Calls of active or inactive are those of the source. Rule as the data show it: active = growth inhibition above about 70%; inactive = the rest.

Turning to `CC1=NN(C(=O)CC(=O)N(C(=O)c2ccccc2)c2ccc(Cl)cc2)C(=O)C1N=Nc1ccc([N+](=O)[O-])cc1` (stereo not given), the growth inhibition is 0% (at 1.2 µM); 14% (at 3.7 µM); 46% (at 11.0 µM); 68% (at 33.0 µM); 69% (at 100.0 µM).

For `O=C1c2ccccc2C(=O)C1C(c1ccc(F)cc1)C1C(=O)c2ccccc2C1=O`, the growth inhibition is 11% (at 1.2 µM); 25% (at 3.7 µM); 41% (at 11.0 µM); 54% (at 33.0 µM); 89% (active) (at 100.0 µM).

In the case of `Cc1[nH]nc(C(F)(F)F)c1N=NN(C)C`, the growth inhibition by setting is: (at 1.2 µM) 12%; (at 3.7 µM) 48%; (at 11.0 µM) 75% (active); (at 33.0 µM) 99% (active); (at 100.0 µM) 99% (active).

As for `CCOc1ccccc1N1C(=O)CC(Sc2ccccc2N)C1=O` (stereo not given), the growth inhibition is, setting by setting: (at 1.2 µM) 16%; (at 3.7 µM) 5%; (at 11.0 µM) 6%; (at 33.0 µM) 14%; (at 100.0 µM) -1%.

For `O=C1c2ccc(O)cc2C(=O)c2c(O)ccc(O)c21`, the growth inhibition (at 1.2 µM) was 3%; the growth inhibition (at 3.7 µM) is 19%; the growth inhibition (at 11.0 µM) was 90% (active); the growth inhibition (at 33.0 µM) is 95% (active); the growth inhibition (at 100.0 µM) is 91% (active).

As to `O=C(c1c(F)c(F)c(F)c(F)c1F)c1c(F)c(F)c(F)c(F)c1F`, the growth inhibition runs as follows: (at 1.2 µM) 39%; (at 3.7 µM) 72% (active); (at 11.0 µM) 96% (active); (at 33.0 µM) 97% (active); (at 100.0 µM) 95% (active).

Take `COc1ccc2nc(N/N=C/c3sccc3C)cc(C)c2c1`: the growth inhibition reads like this: (at 1.2 µM) -30%; (at 3.7 µM) -45%; (at 11.0 µM) -16%; (at 33.0 µM) 98% (active); (at 100.0 µM) 95% (active).

On to `COc1ccc(C(=O)OCCc2ccccc2)cc1`, for which the growth inhibition by setting is: (at 1.2 µM) -15%; (at 3.7 µM) 7%; (at 11.0 µM) -18%; (at 33.0 µM) -2%; (at 100.0 µM) -4%.
